Measured values from the supplement of paper PMC6992640.
± gives the standard deviation of the averaged measurements.

test system: UCD52 (cells of a triple-negative basal-like breast cancer xenograft); test: cell viability (% of vehicle); higher = less cytotoxic; conditions: 10 µM; 72 h
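Further: PDX cells carrying CMV promoter-driven luciferase, viability read as total photon flux per second by IVIS imaging following D-luciferin, vehicle control 0.1% DMSO.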

SMILES	cell viability
Clc1ccc(COC(Cn2ccnc2)c2ccc(Cl)cc2Cl)c(Cl)c1 (stereo not given) [Miconazole]	74.4 ± 3
O=C(O)[C@H](O)[C@@H](O)C(=O)O.c1cnc2cc3c(cc2n1)C1CNC[C@@H]3C1 [Varenicline Tartrate]	99.9 ± 8.8
CN(C)CCC(c1ccc(Cl)cc1)c1ccccn1.O=C(O)C=CC(=O)O (stereo not given) [Chlorpheniramine Maleate]	79.7 ± 2.5
Nc1nc(CC(=O)Nc2ccc(CCNCC(O)c3ccccc3)cc2)cs1 (stereo not given) [Mirabegron (YM178)]	82.2 ± 9.6
CCCS(=O)c1ccc2nc(NC(=O)OC)[nH]c2c1 (stereo not given) [Albendazole Oxide]	103 ± 11
C=C1C(CO)C(O)CC1n1cnc2c(=O)nc(N)[nH]c21.O (stereo not given) [Entecavir Hydrate]	103 ± 13
Cc1ccccc1C(OCCN(C)C)c1ccccc1.O=C(O)CC(O)(CC(=O)O)C(=O)O (stereo not given) [Orphenadrine Citrate]	68.3 ± 6.3
CCC(C)C(=O)OC1CC(C)C=C2C=CC(C)C(CCC3CC(O)CC(=O)O3)C21 (stereo not given) [Lovastatin]	50.7 ± 5.3
CN1CCC(=C2c3ccccc3CCc3sccc32)CC1.O=C(O)CC(O)C(=O)O [Pizotifen Malate]	82.7 ± 2.5
COCCCOc1cc(CC(CC(N)C(O)CC(C(=O)NCC(C)(C)C(N)=O)C(C)C)C(C)C)ccc1OC.COCCCOc1cc(CC(CC(N)C(O)CC(C(=O)NCC(C)(C)C(N)=O)C(C)C)C(C)C)ccc1OC.O=C(O)C=CC(=O)O (stereo not given) [Aliskiren Hemifumarate]	108 ± 13
